Results filed as inconclusive are left out. Activity calls are given as the source filed them. Calls come from the whole dose curve; as a rule, active = well fitted cell-killing curve with a large enough effect; inconclusive = small, poorly fitted or top-dose-only effect, or effect the other way; inactive = no such curve, though single readings can be large or run the other way.
Experiment: Quantitative High-Throughput drug screen in 47 multiple myeloma cell lines against the NCATS MIPE library collection: FR4_PLB cell viability assay (AID 1918924; note: nearly all actives have a fitted effect of over 35% in size)
Settings: FR4_PLB myeloma cells viability, CellTiter-Glo ATP, 48 h; series mostly up to 45.8 µM; viability (% of DMSO control): at the top concentration
Source text: PI: Beverly A. Mock Ph.D.
Laboratory of Cancer Biology and Genetics,
Center for Cancer Research, National Cancer Institute,
National Institute of Health, Bethesda, Maryland
Drug resistance and disease progression are common in multiple myeloma (MM) patients, underscoring the need for new therapeutic combinations. […] We hypothesized that effective combinations would reduce MYC expression and enhance p16 activity. […] These preclinical data identify potentially useful drug combinations for evaluation in drug-resistant MM and reveal potential mechanisms of combined drug sensitivity.
Described herein is the primary MIPE qHTS used to cherrypick compounds. Validated compounds were then further tested for potential synergistic activiy.
[1] Peat TJ, Gaikwad SM, Dubois W, Gyabaah-Kessie N, Zhang S, Gorjifard S, Phyo Z, Andres M, Hughitt VK, Simpson RM, Miller MA, Girvin AT, Taylor A, Williams D, D'Antonio N, Zhang Y, Rajagopalan A, Flietner E, Wilson K, Zhang X, Shinn P, Klumpp-Thomas C, McKnight C, Itkin Z, Chen L, Kazandijian D, Zhang J, Michalowski AM, Simmons JK, Keats J, Thomas CJ, Mock BA. Drug combinations identified by high-throughput screening promote cell cycle transition and upregulate Smad pathways in myeloma. Cancer Lett. 2023 Aug 1;568:216284. doi: 10.1016/j.canlet.2023.216284. Epub 2023 Jun 24. PMID: 37356470; PMCID: PMC10408729.
SEQUENCE No. (e.g., 1, 2, 3, etc.); […] (e.g., Cells, Incubation, Reagent, etc.); VALUE and DESCRIPTION.
1; Cells; 5 uL; white, solid bottom 1536-well Greiner assay plate.
2; Compounds; 23 nL; Kalypsis pin tool (Wako USA) equipped with a 1536-well pin head to transfer to the assay plates.
3; Incubation; 48 hours; 37C incubation.
4; Reagent;5uL; CellTiter Glo (Promega).
5; Detector; 425V; Luminescence; Viewlux PerkinElmer.
NOTES (numbers refer to Sequence numbers above)
1. The cell-based screening methods employed in this study were like those previously published. Briefly, the corresponding myeloma cell lines were screened in 1,536-well plates with 500 cells, 5-uL per well for inhibition of cell viability (assessed by measuring ATP levels with CellTiterGlo).
2. NCATS MIPE 4.0 library of approved and investigational drugs were added using the Kalypsis pin tool. Wells treated with DMSO only for 100% viability and media only wells for 0% viability were used as controls.
3. The assay plates were covered and incubated for 48 hours in a 37C, 5% CO2 incubator with controlled humidity.
4. After 48 hours, CellTilter-GloTM luminescent substrate mix (Promega) reagent was added to the assay plate and plates we incubated for 5 min at room temperature.
5. Signal was measured as median relative luminescence units on a ViewLux (PerkinElmer) multiplate reader.
[1] Heske CM, Davis MI, Baumgart JT, Wilson K, Gormally MV, Chen L, Zhang X, Ceribelli M, Duveau DY, Guha R, Ferrer M, Arnaldez FI, Ji J, Tran HL, Zhang Y, Mendoza A, Helman LJ, Thomas CJ. Matrix Screen Identifies Synergistic Combination of PARP Inhibitors and Nicotinamide Phosphoribosyltransferase (NAMPT) Inhibitors in Ewing Sarcoma. Clin Cancer Res. 2017 Dec 1;23(23):7301-7311. doi: 10.1158/1078-0432.CCR-17-1121. Epub 2017 Sep 12. PMID: 28899971; PMCID: PMC6636827.
Potency is the fitted concentration of half-maximal effect.

SMILES	viability (% of DMSO control)	Potency
C#CCN(C)[C@H](C)Cc1ccccc1	95.2% (inactive)	–
CN(C)CCN(C)CCc1ccc(Cl)c(Cl)c1	116% (inactive)	–
COC1(CS(=O)c2ccccc2)CCN(CCc2c[nH]c3ccc(F)cc23)CC1 (stereo not given)	97.2% (inactive)	–
Cc1cc(SCc2sc(-c3ccc(C(F)(F)F)c(F)c3)nc2C)ccc1OCC(=O)O	110% (inactive)	–
N[C@@H](Cc1ccc(N(CCCl)CCCl)cc1)C(=O)O	–	20.9 µM (active)
CN(C)CCc1ccc(O)cc1	113% (inactive)	–
Cn1c(CCCC(=O)O)nc2cc(N(CCCl)CCCl)ccc21	–	16.6 µM (active)
C[C@@H]1[C@@H](CC(C[C@H]2O[C@@H]3O[C@]4(C)CC[C@@H]5[C@H](C)CC[C@@H]([C@H]2C)[C@@]35OO4)C[S+](=O)([O-])c2ccc(COC(=O)N(C)C)cc2)O[C@@H]2O[C@]3(C)CC[C@H]4[C@H](C)CC[C@@H]1[C@@]24OO3 (stereo not given in full)	–	0.209 µM (active)
Cn1cc(C2=C(c3cn(C4CCN(Cc5ccccn5)CC4)c4ccccc34)C(=O)NC2=O)c2ccccc21	–	16.6 µM (active)
COC[C@H]1OC(=O)c2coc3c2[C@@]1(C)C1=C(C3=O)C2CCC(=O)[C@@]2(C)C[C@H]1OC(C)=O (stereo not given in full)	–	11.8 µM (active)
Cc1sc2c(c1C)C(c1ccc(Cl)cc1)=N[C@@H](CC(=O)OC(C)(C)C)c1nnc(C)n1-2	–	0.332 µM (active)
Fc1ccc(C(OCCN2CCN(CCCc3ccccc3)CC2)c2ccc(F)cc2)cc1	–	20.9 µM (active)
O=C1CC[C@@]2(O)[C@H]3Cc4ccc(O)c5c4[C@@]2(CCN3CC2CC2)[C@H]1O5	125% (inactive)	–
CNC(=O)c1ccc(N2C(=S)N(c3ccc(C#N)c(C(F)(F)F)c3)C(=O)C23CCC3)cc1F	104% (inactive)	–
CN1CCN(C(=O)O[C@H]2c3nccnc3C(=O)N2c2ccc(Cl)cn2)CC1	122% (inactive)	–
CNCC(O)c1ccc(O)cc1 (stereo not given)	116% (inactive)	–
C=C(C)[C@H]1Cc2c(ccc3c2O[C@@H]2COc4cc(OC)c(OC)cc4[C@@H]2C3=O)O1	–	0.935 µM (active)
C[C@@H]1O[C@@H](O[C@H]2C[C@@H](O)[C@]3(CO)[C@H]4[C@H](O)C[C@]5(C)[C@@H](C6=CC(=O)OC6)CC[C@]5(O)[C@@H]4CC[C@]3(O)C2)[C@H](O)[C@H](O)[C@H]1O	–	0.0093 µM (active)
CC1=C2C[C@@H]3[C@@H](CC=C4C[C@@H](O)CC[C@@]43C)[C@@H]2CC[C@]12O[C@H]1C[C@H](C)CN[C@H]1[C@H]2C	–	10.5 µM (active)
COc1ccc(C(CN(C)C)C2(O)CCCCC2)cc1 (stereo not given)	104% (inactive)	–
O=c1[nH]c2ccccc2n1CCCN1CCC(n2c(=O)[nH]c3cc(Cl)ccc32)CC1	104% (inactive)	–
NCC1(CC(=O)O)CCCCC1	108% (inactive)	–
COC[C@@H](NC(C)=O)C(=O)NCc1ccccc1	112% (inactive)	–
O=P1(NCCCl)OCCCN1CCCl (stereo not given)	–	16.6 µM (active)
O=C(O)C(=O)c1cn(Cc2ccccc2)c2ccc(-c3ccc(OC(F)(F)F)cc3)cc12	108% (inactive)	–
